# Assay outcomes: PubChem BioAssay, National Center for Advancing Translational Sciences (NCATS)
# Pf growth 96h: Primary qHTS for delayed death inhibitors of the malarial parasite plastid, 96 hour incubation; P. falciparum luciferase reporter growth, 96 h; Potency, µM (series often up to 28.7 µM), without a hit: at the highest dose activity change, negative = inhibition, actives largely listed as inhibitors; actives 6.9% (n = 320,000); AID 504834, 2011; note: potency is the fitted concentration of half-maximal effect; % is set by controls: 0 for no effect and ±100 for the full control effect
#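 Delayed-death screen, second-generation endpoint: infected erythrocytes, 2% hematocrit, 0.05% parasitemia final; 96 hours at 37 C, 5% CO2; luciferase detection reagent; luminescence decrease equals reduced growth.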
# CHX counter: Cycloheximide Counterscreen for Small Molecule Inhibitors of Shiga Toxin; cell reporter, cycloheximide protein synthesis inhibition counterscreen; max response, %; actives 12% (n = 300,000); AID 2314, 2010; in the data active = max response mostly above about 13%, no sharp cut-off; inactive = mostly below about 14%; note: read at 38.3 µM for the half of the compounds with a filed dose; 0% is about no effect
# Shiga toxin inh: A qHTS for Small Molecule Inhibitors of Shiga Toxin. Vero cells, Shiga toxin protein synthesis inhibition reporter. inhibition, % at 38.7 µM. actives 9.2% (n = 290,000); in the data active = inhibition mostly above about 28%, no sharp cut-off; inactive = mostly below about 43%; note: 0% is about no effect
# Pf growth 48h: Primary qHTS for delayed death inhibitors of the malarial parasite plastid, 48 hour incubation | P. falciparum luciferase growth in erythrocytes, 48 h | Potency, µM (top dose mostly 28.7 µM), without a hit: at the top dose activity change, negative = inhibition, most hits filed as inhibitors | actives 5.9% (n = 310,000); note: potency is the fitted concentration of half-maximal effect; % is set by controls: 0 for no effect and ±100 for the full control effect
#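 Firefly luciferase activity from engineered P. falciparum reports growth; inhibitors lower the luminescent signal. Cultures contained 2% hematocrit erythrocytes at 0.1% final parasitemia.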
# An asterisk follows results filed as active; ? = inconclusive; nt = no result given; + = active, no number; [ ] = remark or other dose. Only some compounds are listed: those with a hit (about 21% of all), similar ones and a draw of the others. Unless noted, calls come from the whole dose curve; as a rule, active = well fitted inhibition curve with a large enough effect; inconclusive = small, poorly fitted or top-dose-only effect, or another doubt; inactive = no such curve, though single readings can be large or run the other way.
SMILES,Pf growth 96h,CHX counter,Shiga toxin inh,Pf growth 48h
Cc1ccc(CN2CCNC(=O)C2CC(=O)N(C)C2CCOCC2)cc1 (stereo not given),?,-0.8,-6.3,-4.2%
COc1ccccc1N(C)S(=O)(=O)c1ccc(C(=O)NCc2ccc3c(c2)OCO3)cc1,?,5.4,-7.6,9.28µM*
COCC1CCN(Cc2nc(-c3ccc4c(c3)OCO4)no2)C1 (stereo not given),-14.0%,38.6*,67.2*,71.4%
CCOC(=O)C(/C=C(\C#N)C(=O)OCC)=C(/N)N1CCN(c2ccccc2)CC1,nt,-2.4,-17.8,-9.8%
Cc1cccc(NC(=O)CN2CCN(C(=O)C3CCCO3)CC2)c1C (stereo not given),?,-1.1,-6.6,22.7%
CCOc1cc(N2CCOCC2)c(OCC)cc1NC(=O)CN1CCSC1=O,29.0%,nt,nt,25.6%
CCOC(=O)NCc1ccc(S(=O)(=O)Nc2ccccc2C)cc1,13.1µM*,-2.5,-10.0,nt
Cc1c(C)c2c(c(C)c1O)CCC(C)(COc1ccc(CC3SC(=O)NC3=O)cc1)O2 (stereo not given),6.01µM*,11.4,-9.0,?
N#C/C(=C/Nc1ccccc1F)S(=O)(=O)c1ccc(Cl)cc1,-8.0%,7.8,13.5,0.0%[0.00184 µM]
C=CCn1c(-c2ccc(OC)cc2)csc1=Nc1c(C)n(C)n(-c2ccccc2)c1=O,14.7µM*,-3.7,-22.3,nt
C/C(=N\NC(=O)c1ccc(Cl)cc1)c1cccc(NC(=O)C(C)C)c1,74.8%,16.7*,23.7,4.9%
C=CCn1c(C)cc(C)c(C#N)c1=O,21.7%,0.1,33.7,30.6%
CC(=O)c1cccc(N(C(=O)Cn2nnc3ccccc32)C(C(=O)NCC2CCCO2)c2ccc(N3CCOCC3)cc2)c1 (stereo not given),16.9%,-3.2,2.4,17.8%
O=C(NCc1ccccc1)Oc1cccc(Cl)c1,13.0%,9.6*,71.5,26.3%
CC(C)N1CCC2(CC1)N=C(c1ccc3c(c1)OCO3)CC(c1cc(Cl)ccc1O)N2 (stereo not given),?,47.1*,42.9*,?
COc1ccc(OCCNC(=O)C(c2ccccc2)c2ccccc2)cc1,6.3%,5.1,-9.1,10.4µM*
COCCNC(=O)CN(C(=O)CCC(=O)Nc1ccccn1)c1ccc(C)cc1,-20.2%,-2.2,-8.0,11.2%
Cc1[nH]c2ccccc2c1/C=C/C(=O)c1ccccc1,116.4%,24.9*,86.5*,26.3%
Cc1ccc(S(=O)(=O)Nc2nc(-c3ccccc3)cs2)cc1,0.0%,-1.2,-9.4,-1.0%
O=C(Nc1ccc2c(c1)OCCO2)c1ccccc1F,?,46.7*,50.3*,nt
O=C(CSc1nccn1-c1ccccc1)Nc1ccc2c(c1)OCO2,48.8%,70.1*,67.6*,18.3%
Cc1ccc(C(=O)Nc2ccc3c(c2)OCO3)cc1NC(=O)c1ccco1,2.9%,26.6*,74.4*,-5.2%
Cc1cc([N+](=O)[O-])ccc1-c1ccc(/C=N/NC(=O)c2ccc(Br)o2)o1,?,-1.7,22.5,?
O=C(Cc1ccc(S(=O)(=O)N2CCCCC2)s1)Nc1ccc(F)cc1F,13.1µM*,-1.9,9.6,-26.1%
O=C(COC(=O)Cc1n[nH]c(=O)c2ccccc12)NNC(=O)c1ccc(Cl)cc1,2.0%,nt,nt,0.0%
SMILES,Pf growth 96h,CHX counter,Shiga toxin inh,Pf growth 48h
CSc1nc(O)cc(=O)n1-c1ccc(F)cc1,64.6%,1.2,8.2,17.3%
Cc1cccc(N2CCN(C(=O)c3ccc4nc(N5CCCCC5)sc4c3)CC2)c1C,?,2.6,31.2,?
COc1ccc(N2CC(C(=O)NCc3nnnn3-c3ccc(C)c(C)c3)CC2=O)cc1 (stereo not given),?,-2.9,-3.2,5.7%
CCOCC(=O)Nc1ccc(S(=O)(=O)Nc2nccs2)cc1,11.7µM*,-1.5,-9.7,-4.5%
Cc1ccc2ccc(S(=O)(=O)NCc3ccccn3)cc2c1,17.3%,19.5,38.8*,52.2%
O=C(NNC(=S)Nc1ccccc1Cl)c1ccccc1,-31.0%,43.3*,77.6*,262.2%
Clc1ccc(C(c2ccccc2Cl)C(Cl)Cl)cc1 (stereo not given),?,nt,nt,10.4µM*
COc1cccc(NC(=O)CSc2nc3ccccc3cc2Cc2ccccc2)c1,7.38µM*,8.4,-4.0,3.29µM*
CSc1nc2ccc(NC(=O)c3ccc(F)c(F)c3)cc2s1,87.1%,39.4*,40.5*,70.2%
CC(C)Cc1ccc(CN2CCCC(NC(=O)CCN3CCCO3)C2)cc1 (stereo not given),?,9.4,16.4,-0.5%
CCNC(=S)/N=C(/Nc1ccc(OC)cc1)Nc1nc(C)cc(C)n1,?,-2.0,-29.6,?
